# According to the supplement of paper PMC10338343:
# ± gives the standard deviation.
# System: MILI (PIWIL2) piRISC loaded with L1MC piRNA (26 nt)
# Assay: pre-steady-state target cleavage rate (min^-1); guide: L1MC piRNA 5'p-UAACUAAAUACUAUGCAAGCUGUAGG; MIWI and MILI are mouse PIWI proteins and EfPiwi is from a freshwater sponge; tags in brackets are library labels; higher = faster piRNA-guided slicing of the target
# Conditions: auxiliary factor: 500 nM mouse GTSF1
# Outline: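 The pre-steady-state cleavage rate was derived from a burst-and-steady-state fit of Cleave-'n-Seq data. For these assays, 1 nM active affinity-purified piRISC loaded with a single synthetic guide was mixed with […] a transcribed, DNA-blocked target RNA library in HEPES–potassium acetate buffer at 33 °C, with or without 500 nM GTSF1 partner protein, for 0–8 or 0–960 min. Sequencing counts of uncleaved targets were normalised to depth and to weakly complementary targets, and k3 was capped at 0.0001 min^-1 after three trials were pooled.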
# 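Also: 1 nM active piRISC with 0.1 nM target library at 33 °C single turnover.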
row,Sequence,pre-steady-state target cleavage rate
1,UCCUGCUACAGCUUGCAUAGUAAUUUGUUA,0.245 ± 0.053
2,UCCUGGUACAGCUUGCAAUGUAUUUACAAA,0.00784 ± 0.0049
3,UCCUGGAUCAGCUUGCAUAGUAAAAAGUUA,0.102 ± 0.019
4,UCCUGGAUCAGCUUGCAUAUGUAUUUAGUUA,0.00465 ± 0.0046
5,UCCUGGAUCAGCUUCGAUAGUAUUUACAAA,0.00974 ± 0.005
6,UCCUGGAACAGCUUGCAUACUAUUUACAAA,0.0166 ± 0.0064
7,UCCUGGAUGUGGUUGCAUAGUAUUUACUUA,0.00985 ± 0.0096
8,UCCUGGAUGAGCUUGCAUAGUAUUUUCAAA,0.00959 ± 0.0061
9,UCCUGGAUCACCUUGCAUAGUAUUUAGAAA,0.22 ± 0.051
10,UCCUGCUACAGCUUGCAUUCUAUUUAGUAA,0.0252 ± 0.0088
11,UCCUGGAUGAGCUUGCUAUAGUAUUUAGUUA,0.00431 ± 0.0032
12,UCCUGGUACAGCUUGCAUAGUUUAUAGUUA,0.0525 ± 0.018
13,UCCUGGAUGAGCUUGCUAAGUAUUUAGUAA,0.0109 ± 0.0046
14,UCCUGGAACAGGAAGCAUAGUAUUUAGAAA,0.049 ± 0.011
15,UCCUGGAACAGCUUGCUAAGUAUUUAGAAA,0.0282 ± 0.01
16,UCCUGGUACAGCUUGCAUAGUAUAAUCAAA,0.0264 ± 0.0091
17,UCCUGCUACAGCUACCAUAGUAUUUAGAAA,0.0677 ± 0.021

row,Sequence,pre-steady-state target cleavage rate
1,UCCUCCUACAGCUUGCAUACAAUUUAGUUA,0.00727 ± 0.0046
2,UCCUGGAUCAGCUUCGUUAGUAUUUAGUAA,0.02 ± 0.0056
3,UCCUGCUACAGCUUGCAUAGAAUUUUCAAA,0.0169 ± 0.0066
4,UCCUGCUAGUCCUUGCAUAGUAUUUACAAA,0.0056 ± 0.004
5,UCCUGCUACAGCUUGCAUAGUAAAAAGUAA,0.0283 ± 0.0099
6,UCCUGGUACACCUUGCAUACUAUUUAGUUA,0.228 ± 0.072
7,UCCUGGAAGUCCUUGCAUAGUAUUUACAAA,0.0598 ± 0.018
8,UCCUGGAUGUCCUUGCAUAGUAUUAACUUA,0.0115 ± 0.0049
9,UCCUGGAUCAGCUUGCAUAGAUAUUAGUUA,0.00566 ± 0.0036
10,UCCUGGAUGUGCUUGCAUAGUAUUUUGAUA,0.0122 ± 0.0054
11,UCCUCCUACAGCUUGCAUAUGUAUUUAGUUA,0.0106 ± 0.0057
12,UCCUGGAUGUGCUACCAUAGUAUUUAGAAA,0.00379 ± 0.0038
13,UCCUGGAUGUGCUUGCCAUAGUAUUUAGUUA,0.014 ± 0.0071
14,UCCUGGAACAGCUUCGUUAGUAUUUAGUAA,0.115 ± 0.017
15,UCCUGGAUGUCCUUGCAUAGAAUAUAGUUA,0.00487 ± 0.0038
16,UCCUGGAACAGCAACCAUAGUAUUUAGAAA,0.018 ± 0.0072
